# Measured values as given in PubChem BioAssay AID2716 (Broad Institute, 2010).
# The campaign covered roughly 320,000 compounds. About 3,300 (1%) were called active. The list comes from a sample in which actives are over-represented; it also holds similar structures and randomly drawn compounds. Values without a mark were called inactive.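 Rule for the calls: active = every valid replicate shows activation above 250% relative to neutral control wells; inactive = the rest, any valid replicate at or below 250%.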
# Assay: yeast Mot1-301 growth rescue at high temperature, primary screen, SUMOylation pathway inhibitor project, S. cerevisiae, ATP luminescence, 38.5C (AID 2716);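 note: OY570 slx delta 5 strain wells were the positive control but not used for scaling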
# Conditions: S. cerevisiae Mot1-301 growth rescue, at 18.8 µM, hits give high values, percent above DMSO median, 100 means doubled
row,Structure (SMILES),growth rescue
1,Cc1ccc(-c2nc(COC(=O)c3c(C)noc3C)cs2)cc1,0.699%
2,COc1cc(CNCc2ccc3c(c2)OCO3)c([N+](=O)[O-])cc1OC,1080% (active)
3,CCC(C)NC(=O)c1cc(Cl)ccc1OC (stereo unspecified),1740%
4,Cc1ccc(S(=O)(=O)C2(S(=O)(=O)c3ccc(C)cc3)CCCC2)cc1,-9.93%
5,C=CC1=C(C(=O)O)N2C(=O)[C@@H](NC(=O)/C(=N/OCC(=O)O)c3csc(N)n3)[C@H]2SC1,328% (active)
6,COc1cccc(CNC(=O)CCCC(=O)Nc2cccc([N+](=O)[O-])c2)c1,-7.72%
7,CCOc1ccc(/C=N/Nc2nncc(-c3ccccc3)n2)cc1OC,999% (active)
8,CCOc1ccc(C(=O)Nc2cccc(SC)c2)cc1,-2.04%
9,CCCCc1nc2cc(C(=O)NCCc3cnn(C)c3)ccc2o1,249%
10,COc1cccc(NC(=O)COc2cccnc2[N+](=O)[O-])c1,8.97%
11,CCCCOC(=O)c1ccc(N2C(=O)CC(N3CCN(C/C=C/c4ccccc4)CC3)C2=O)cc1 (stereo unspecified),-18%
12,O=c1c2c(-c3ccccc3)ccnc2[nH]n1-c1ccccc1,-10.9%
13,Cn1cc([N+](=O)[O-])c(C(=O)Nc2ccc3c(c2)OCCO3)n1,-2.5%
14,CCCC(=O)N(CCN1CCOCC1)c1nc2ccc(OCC)cc2s1,371% (active)
15,Cc1cccc(C(=O)Nc2ccccc2N2CCN(c3ccc(F)cc3)CC2)c1,0.874%
16,CCOC(=O)C1(Cc2cccc(OC)c2)CCN(C(C)COC)CC1 (stereo unspecified),9.8%
17,FC(F)(F)c1cccc(NC(=S)Nc2cccc(Cl)c2)c1,2.73%
18,COc1ccc(CNC(=O)c2cc(C(=O)C3CC3)c[nH]2)cc1,-7.94%
19,CC1=CC(=O)C=CC1(C)C(Cl)(Cl)Cl (stereo unspecified),385% (active)
20,COc1ccc(CCNC(=O)CC2SC(=Nc3cc(C)cc(C)c3)NC2=O)cc1OC (stereo unspecified),308%
21,Nc1nc(SCCOc2ccccc2)n[nH]1,-18.7%
22,COc1ccc(C(=O)N/N=C2\CCS(=O)(=O)c3ccc(F)cc32)cc1OC,-16.6%
23,COCCn1c(Cc2cccn2C)nnc1SCC(=O)Nc1nccs1,2.9%
24,Cc1ccc(C(C(=O)NC2CCCCC2)N(C(=O)c2csnn2)C2CC2)o1 (stereo unspecified),-6.5%
25,Cc1ccc(S(=O)(=O)n2cnc3ccccc32)c(C)c1,-12.4%
26,CCN(C(=O)CSc1nc(N)cc(=O)[nH]1)C1CCS(=O)(=O)C1 (stereo unspecified),5.44%

row,Structure (SMILES),growth rescue
1,Cc1ccc(S(=O)(=O)N2[C@@H](c3cccc4ccccc34)C(C(=O)O)=C[C@H]2C(C)(C)C)cc1,29.9%
2,CCOc1ccc2nc(N(CCCN(C)C)C(=O)c3ccc(C(=O)c4ccccc4)cc3)sc2c1,1.2%
3,COc1cc(-c2nc(S(=O)(=O)c3ccc(Cl)cc3)c(N(C)C)o2)cc(OC)c1OC,9.48%
4,COC(=O)C1CCN(CC(N)=O)CC1,-5.03%
5,COc1cccc(/C=C(/CC(=O)Nc2ccc(N3CCOCC3)cc2)c2nc3ccccc3s2)c1,766% (active)
6,CC(C)(C)c1nnc(N/N=C/c2ccc(O)cc2)n(N)c1=O,-10.1%
7,COc1cc(CC(=O)N2CCC(n3nccc3NC(=O)C3CC3)CC2)cc(OC)c1OC,7.3%
8,Cc1ccc(S(=O)(=O)N2[C@@H](c3ccc(Br)cc3)C(C(=O)O)=C[C@H]2CC2CCCC2)cc1,800% (active)
9,O=c1c2cc([N+](=O)[O-])ccc2nc2n1CCC2,12%
10,COC(=O)C1[C@H]2SC(C)(C)C(C(=O)OC)N2C(=O)N1Cc1nc2ccccc2s1 (stereo partly specified),-13.8%
11,CN1CCN(S(=O)(=O)c2cccc(C(=O)Nc3cccc(S(N)(=O)=O)c3)c2)CC1,-8.57%
12,Cc1ccccc1-c1nc(CS(=O)(=O)CC(=O)NC(C)c2ccccc2)c(C)o1 (stereo unspecified),5.04%
13,CN1CCN(C(=O)C2C3C=CC(C3)C2C(=O)O)CC1 (stereo unspecified),0.946%
14,Cc1cccc(NC(=O)CCn2c(=O)oc3ccccc32)c1,-12.1%
15,COC(=O)Cn1c(O)c(N=NC(=O)OC)c2ccccc21,-22.3%
16,COc1ccc(NS(=O)(=O)c2ccc(C(=O)Nc3c(C)n(C)n(-c4ccccc4)c3=O)cc2)cc1,-8.97%
17,CCOc1c(OC)cccc1C(=O)NCC1(c2ccccc2)CCCC1,1.09%
18,COCCn1c(C)cc(C(=O)CSc2nnc(C3CC3)n2C2CC2)c1C,9.96%
19,Cn1c(C(=O)NCCc2ccsc2)cc2c(=O)n(C)c3ccccc3c21,385% (active)
20,COc1ccc(Cc2nnc(SCC(=O)N(c3ccccc3)C(C)C)n(N)c2=O)cc1,2.77%
21,Cc1cn(C)c(=O)n(C)c1=O,274%
22,Cc1nc2ccc(NC(=O)c3cccc(S(=O)(=O)N4CCOCC4)c3)cc2s1,-14.6%
23,COCc1c(C(=O)N/N=C\c2cccnc2)nnn1-c1nonc1N,0.433%
24,Cc1ccc2c(c1)C(O)(CC(=O)c1cccc(-n3cccc3)c1)C(=O)N2 (stereo unspecified),-2.84%
25,Cc1ccccc1CN1CCNC(=O)C1CC(=O)NCCC1=CCCCC1 (stereo unspecified),-4.34%
26,O=C1CC(Sc2ncn[nH]2)C(=O)N1c1ccccc1 (stereo unspecified),-26.4%

row,Structure (SMILES),growth rescue
1,CCOC(=O)c1c(S(=O)(=O)Nc2cccc(Cl)c2)c(C)n(C)c1C,-7.89%
2,Cc1c(C(N)=O)sc2ncn(CCOc3ccccc3)c(=O)c12,-2.19%
3,COc1ccccc1-c1nn(Cc2ccccc2)cc1C(=O)N1CCN(c2ncccn2)CC1,-5.43%
4,C=C(Cl)COC(=O)C1C2C=CC(C2)C1C(=O)O (stereo unspecified),885% (active)
5,Cc1cc(C)n(C(=O)c2ccc(S(=O)(=O)N3CCCC3)cc2)n1,1400%
6,O=c1c2c(ncn1Cc1ccccc1)nc1n2CCC1,490% (active)
7,Cc1ccc(OC(=O)c2c(C)nn(-c3ccccc3)c2C)cc1,-15.1%
8,Cc1nc(SCC(=O)NC2CCCC2)[nH]c(=O)c1C,4.8%
9,CC1CCN(S(=O)(=O)c2ccc3ncn(CC(=O)N(C)C4CCCCC4)c(=O)c3c2)CC1,-3.24%
10,Cc1cccc(C)c1NC(=O)N1CC(C)OC(C)C1 (stereo unspecified),-5.77%
11,CC(C)n1c(O)c(N=Nc2ccccn2)c2ccccc21,421% (active)
12,CCN1CCCC1CNC(=O)c1cc2c(=O)n(C)c3ccccc3c2n1C (stereo unspecified),-15.2%
13,CC(C)N(C(=O)CSc1nc(COc2ccccc2)nc2ccccc12)C(C)C,-2%
14,Cc1cc(C)nc(SCc2nnc(SCC(=O)Nc3ncc(C)s3)n2Cc2ccco2)n1,-12%
15,Cc1ccc2nc(-c3ccc(NC(=O)CN(C)S(=O)(=O)c4ccccc4)cc3)sc2c1,574% (active)
16,O=C(NNS(=O)(=O)c1c(F)cc(F)c(Cl)c1F)C12CC3CC(CC(C3)C1)C2,1720% (active)
17,COCC(=O)Nc1cc(C(=O)OC)cc(C(=O)OC)c1,10%
18,COC(=O)C1(S(=O)(=O)C2(C(=O)OC)CCCC2)CCCC1,-10%
19,COC(=O)c1cc(S(=O)(=O)Nc2ccc(C)c(F)c2)c[nH]1,-5.05%
20,Cc1cc(Br)ccc1NC(=O)c1cnc(N2CCN(c3ccccn3)CC2)c2ccccc12,1030% (active)
21,O=C(NC1CCN(C(=S)NCc2ccco2)CC1)c1ccc(F)cc1,-3%
22,CCCCc1cc(=O)oc2cc(C)cc(OCc3nn[nH]n3)c12,64.1%
23,COc1ccc(N2C(=O)C(CC(=O)Nc3ccc(F)cc3)N(CCc3cccs3)C2=O)cc1 (stereo unspecified),700% (active)
24,O=C(COc1ccc2c3c(c(=O)oc2c1)CCC3)NC1CCCCC1,5.16%
